This is an account of results in PubChem BioAssay.

This experiment concerns Sonic hedgehog protein (Shh). The experiment can be described thus: small-molecule binders of Shh protein, primary screen, biochemical, small-molecule microarray, 635/667 nm fluorescence (AID 1151).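 Note: Shh protein binding to compounds spotted on small-molecule microarray slides; score combines spot fluorescence intensity with signal-to-noise across triplicate slides.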 Conditions: small-molecule microarray binding, 635 nm fluorescence; higher = more signal.
Take `CON=C(C)CCC(=O)OC[C@H]1O[C@H](C#Cc2ccccc2)C=C[C@@H]1Oc1ccc(C)cc1`: the composite z-score is 0.597.

The molecule `CC(C)(C)N1C(=O)[C@H]2[C@H]3[C@H](O)[C@H](O)CC(=NOC[C@@H](O)COCc4ccco4)[C@@H]3CC[C@H]2C1=O` showed a composite z-score of -0.633. With `CO[C@@H]1[C@H](O)CO[C@H]1C=Cc1ccccc1`, the composite z-score was -0.0147. In the case of `CCN1C(=O)[C@H]2[C@H]3[C@H](O)[C@H](O)CC(=NOCC[C@@H]4C=C[C@H](OC(C)=O)[C@@H](COC(C)=O)O4)[C@@H]3CC[C@H]2C1=O` it was 0.55; in that of `CO[C@@H](C1CCCCC1)[C@@H](C)[C@H](OCc1cccc(Br)c1)[C@@H](C)CO`, 0.458; in that of `CCOC(=O)CCN1C(=O)[C@H]2[C@H]3[C@H](O)[C@H](O)CC(=NOCC(C)C)[C@@H]3CC[C@H]2C1=O`, 1.1.

In turn, `CCOC(=O)CCN1C(=O)[C@H]2[C@H]3[C@H](O)[C@H](O)CC(=NO[C@@H]4O[C@H](CO)[C@@H](O)[C@H](O)[C@H]4O)[C@@H]3CC[C@H]2C1=O` showed a composite z-score of 1.62.

Molecule `CO[C@H]1COC(=O)CC=C[C@@H](C)COC(=O)[C@H]2CCCN2C(=O)CC=C[C@H]1C` came in with a composite z-score of 1.79. Next, `CCOC(=O)[C@H](Cc1ccccc1)NC(=O)CCC1CC(OC(=O)NCc2cccc3ccccc23)CC2(CCCC(COC(=O)NCCc3ccccc3OC)O2)O1` (stereo partly specified): 1.1; `Cc1ccc(S(=O)(=O)N[C@@H]2COC(=O)CC=C[C@@H](C)[C@H](NS(=O)(=O)c3ccc(C)cc3)COC(=O)[C@H](C)NC(=O)CC=C[C@H]2C)cc1`: 0.427. Next, `CCN1C(=O)[C@H]2[C@H]3[C@H](O)[C@H](O)CC(=NOCC=C(C)CCC=C(C)C)[C@@H]3CC[C@H]2C1=O`: 2.07; `O=C1[C@H]2[C@H]3[C@H](O)[C@H](O)CC(=NOC[C@@H](O)COCc4ccco4)[C@@H]3CC[C@H]2C(=O)N1Cc1ccccc1`: 0.399; `O=C1[C@H]2CCn3c(=O)n(-c4ccccc4)c(=O)n3[C@H]2[C@H](O)[C@@H]2O[C@H]12`: 0.24. For the molecule `CON=C[C@@H](OC)[C@H](C)C=CCC(=O)OC`, the composite z-score was determined as 0.183.

For `CC(C)=CCCC(C)=CCON=C1C[C@@H](O)[C@@H](O)[C@@H]2[C@@H]3C(=O)N(Cc4ccc5c(c4)OCO5)C(=O)[C@@H]3CC[C@@H]12`, the composite z-score turned out to be 0.816. Next, `CC(=O)OC[C@H]1O[C@H](CC=NO[C@@H](C)c2cc(-c3c(C)cc(C)cc3C)no2)C=C[C@@H]1OC(C)=O`: 0.0602; `COc1ccc(-c2cnnc(CCCn3ccnc3-c3ccccc3)n2)cc1`: 0.838. As for `O=C1C2=CC[C@H]3C(=O)N(c4ccc(F)cc4F)C(=O)[C@H]3[C@H]2[C@H](O)[C@@H]2O[C@H]12`, the composite z-score was determined as 0.389. As for `COC(=O)CC=C[C@@H](C)[C@@H](C=NOC[C@@H](O)COCc1ccco1)OC`, the composite z-score is 1.99. Next, `COC(=O)[C@H](C)NC(=O)CCC1CC(OC(=O)NCc2cccc3ccccc23)CC2(CCCC(COC(=O)NCCCN3CCCC3=O)O2)O1` (stereo partly specified): 0.608; `CCOC(=O)[C@H](CC(C)C)NC(=O)CCC1CC(OC(=O)NCc2ccc3c(c2)OCO3)CC2(CCCC(COC(=O)NCCc3ccccc3OC)O2)O1` (stereo partly specified): 1.19; `CO[C@@H](C(C)C)[C@@H](C)C1OC(=O)CC1O` (stereo partly specified): -0.595. In turn, `Cc1ccc(C(C)C)n1C(=O)OC(C)(C)C` had a composite z-score of 0.675. In the case of `CCOC(=O)[C@H](Cc1ccccc1)NC(=O)CCC1CC(OC(=O)NCc2ccc3c(c2)OCO3)CC2(CCCC(COC(=O)NCCOc3ccccc3)O2)O1` (stereo partly specified) it was 1.6; in that of `CSCC[C@@H]1NC(=O)CC=C[C@@H](C)COC(=O)[C@H](C)COC1=O`, 2.45; in that of `CO[C@H]1COC(=O)CCC[C@H](C)[C@@H](OC)COC(=O)CC=C[C@@H]1C`, 1.34. `CC(C)[C@@H](OCc1ccccc1)[C@H](C)C=NO[C@@H](C)c1cn([C@H](CO)Cc2ccccc2)nn1`: the composite z-score stood at 0.26. Next, `CCN1C(=O)[C@H]2[C@@H]3C(=CC[C@H]2C1=O)C(=O)[C@H]1O[C@H]1[C@H]3O`: 1.64; `CC(C)=CCCC(C)=CCON=C1C[C@@H](O)[C@@H](O)[C@@H]2[C@@H]3C(=O)N(C4CCCCC4)C(=O)[C@@H]3CC[C@H]12`: 1.01; `C=CC[C@@H]1C=C[C@H](ON=C[C@@H](NS(=O)(=O)c2ccc(C)cc2)[C@H](C)C=CCC(=O)OC)[C@@H](CO)O1`: 0.416.

Molecule `COC(=O)[C@H](C)NC(=O)CCC1CC(OC(=O)NCCc2ccc(F)cc2)CC2(CCCC(COC(=O)NCCOc3ccccc3)O2)O1` (stereo partly specified) showed a composite z-score of 1.46. As for `CO[C@@H]1COC(=O)[C@H](COCc2ccccc2)NC(=O)CC=C[C@@H](C)[C@H](OC)COC(=O)[C@@H](C)NC(=O)CC=C[C@H]1C`, the composite z-score turned out to be 1.92. Regarding `CC(CCC(=O)OC[C@H]1O[C@H](C#Cc2ccccc2)C=C[C@@H]1Oc1ccc(C)cc1)=NOC[C@@H](C)[C@H](OCc1ccccc1)C(C)C`, the composite z-score is 0.0623. In the case of `COC(=O)[C@H](C)NC(=O)CC=C[C@@H](C)[C@@H]1C=C[C@H](O)[C@@H](CO)O1` it was 1.39. In the case of `C=CC[C@@H]1C=C[C@H](ON=C(C)CCN2CCCc3nc(C)c(C)cc32)[C@@H](CO)O1` it was 1.66. Consider `O=C1C=C[C@@H](O)[C@@H]2[C@@H]3C(=O)N(Cc4ccccc4)C(=O)[C@@H]3CC[C@@H]12`, for which the composite z-score turned out to be 0.632.
